# Assay results published in PubChem BioAssay AID431 (Sanford-Burnham Center for Chemical Genomics, 2006).
# Out of some 63,000 compounds screened, about 1,100 (1.7%) were called active.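 Rule for the calls: active = compounds whose percent cytotoxicity in the single-dose primary screen, scaled between solvent and toxic-drug controls, exceeds 50; inactive = the rest.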 Shown is part of a subset that was picked to be rich in actives. Entries with a potency or affinity are not part of this list.
# Assay: viability loss of HPDE-C7K cells – cell-based, fluorescence, HTS, primary screen (AID 431);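 note: 0% = DMSO solvent wells and 100% = doxorubicin-treated wells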
# Conditions: HPDE-C7K KRASV12 cells, Alamar Blue viability, 48 h; at 10 µM; hits give high values
row,SMILES,cytotoxicity
1,COc1ccc(C2C(C(C)=O)=C(O)C(=O)N2C)c(OC)c1 (stereo not given),18.5% (inactive)
2,O=C(Nc1ccc2c(c1)OCO2)c1cc2n(n1)C(C(F)(F)F)CC(c1ccccc1)N2 (stereo not given),72.7% (active)
3,Cc1ccc2[nH]c3c(c2c1)CCC3=O,-12.2% (inactive)
4,CCOC(=O)NC(Nc1ncccn1)(C(F)(F)F)C(F)(F)F,-17.3% (inactive)
5,COc1cc(C)c(C#N)c(OC)n1,0% (inactive)
6,CCCn1nc(CC(=O)O)c2ccccc2c1=O,0.6% (inactive)
7,CSc1ccc(Cl)c(C(=O)OCC(=O)N2CCOCC2)c1,-13.8% (inactive)
8,CCC(C)n1ncn(-c2ccc(N3CCN(c4ccc(OCC5COC(Cn6cncn6)(c6ccc(Cl)cc6Cl)O5)cc4)CC3)cc2)c1=O (stereo not given),68.7% (active)
9,Fc1ccc(Cn2nnnc2CN2CCN(C3CCCC3)CC2)cc1,5.5% (inactive)
10,CCn1c2ccccc2c2cc(NC(=O)N3CCOCC3)ccc21,-7.1% (inactive)
11,Clc1ccc(COn2nnc3ccccc32)c(Cl)c1,0.9% (inactive)
12,C/C(Cl)=C\CNC(C)c1ccccc1 (stereo not given),-6.7% (inactive)
13,COc1ccc(NC(=O)C2CC2)cc1-n1cnnn1,-12.2% (inactive)
14,CCOc1ccccc1N1CCN(C(=O)Nc2cccc(Cl)c2)CC1,-2.1% (inactive)
15,COC(=O)c1c(C)oc(C)c(C(=O)OC)c1=O,0.6% (inactive)
16,CCOc1ccccc1NC(=O)NC1CCN(CC(=O)Nc2ccc3c(c2)OCCO3)CC1,-18.3% (inactive)
17,CCOC(=O)c1sc(NC(=O)CSc2ncn(-c3ccccc3)n2)nc1C,76.1% (active)
18,CC1CCN(c2nc3c(c(=O)n(C)c(=O)n3C)n2CCSc2nc3ccccc3s2)CC1,-22% (inactive)
19,Cc1cc(C)c2c(=O)n(CC(=O)NCCCN3CCN(c4ccccc4F)CC3)sc2n1,82.2% (active)
20,COc1ccc(Oc2c(C)oc3cc(OC(=O)N4CCOCC4)ccc3c2=O)cc1,-5% (inactive)
21,CCOC(=O)c1ccc(N=c2sc(C(=O)OC)cc(=O)n2Cc2ccco2)cc1,119% (active)
22,CCC(=O)Nc1ccc(NC(=O)c2c(C)nc3ccccn23)cc1,-2.5% (inactive)
23,Oc1ccccc1-c1cc(-c2cccc(F)c2)n[nH]1,16.2% (inactive)
24,CCOC(=O)COC(=O)c1ccc(O)cc1,1.8% (inactive)
25,O=C(Nc1ccc(N2CCN(c3ccc(O)cc3)CC2)cc1)Oc1ccccc1,65.7% (active)

row,SMILES,cytotoxicity
1,COC(=O)c1ccc(-c2ccco2)n1Cc1nc(-c2ccc(OC)c(OC)c2)oc1C,74.4% (active)
2,CCCCNC(=O)c1ccccc1C(=O)NCCCC,-2.3% (inactive)
3,O=C(c1c(Cl)nc2sccn12)N(C(=O)c1c(Cl)nc2sccn12)c1ccc(Cl)cn1,16% (inactive)
4,COCCNC(=O)c1cc(-c2ccc(Cl)c(Cl)c2)on1,-9.5% (inactive)
5,COc1ccc(N2CCN(CC(=O)Nc3nc4c(s3)CC(C)CC4)CC2)cc1 (stereo not given),32.4% (inactive)
6,O=C(C(Cc1ccccc1)n1cccc1)N1CCc2ccccc21 (stereo not given),-1.9% (inactive)
7,O=C(O)CCN1C(=O)C2C3C=CC(C3)C2C1=O (stereo not given),4.7% (inactive)
8,COc1cccc(N2C(=O)CC(N3CCC(C(N)=O)(N4CCCCC4)CC3)C2=O)c1 (stereo not given),-2.6% (inactive)
9,COC(=O)c1sccc1NC(=O)c1ccc(Cl)s1,1.5% (inactive)
10,Nc1c(S(=O)(=O)c2cccs2)c2nc3ccccc3nc2n1Cc1cccs1,-15.3% (inactive)
11,Oc1ccc(CNc2ccc(F)cc2)c2cccnc12,53.3% (active)
12,Cc1ccc(-c2nnc3n2N=C(c2ccccc2)CS3)cc1,-2.4% (inactive)
13,O=C(c1cccs1)N1CCC(c2nc3c(nnn3Cc3ccccc3)c(=O)[nH]2)CC1,-36% (inactive)
14,Cc1ccc(Nc2cccccc2=O)cc1,-1.6% (inactive)
15,CCC1S/C(=C(\C#N)C(=O)NCc2ccco2)N(c2ccc(Br)cc2)C1=O (stereo not given),-5.6% (inactive)
16,O=C(NCCCN1CCOCC1)c1ccc(CS(=O)(=O)c2cccc(C(F)(F)F)c2)o1,-4.8% (inactive)
17,C(=C\CSc1nnnn1-c1ccccc1)/CSc1nnnn1-c1ccccc1,-12.8% (inactive)
18,COc1cccc(NC(=O)NCc2cccn2C)c1,-7% (inactive)
19,CCOC(=O)c1sc(NCCNc2nc(C)c(C(=O)OCC)s2)nc1C,1% (inactive)
20,CCCc1[nH]n(-c2nc3ccccc3s2)c(=O)c1C=NCCN1CCOCC1,24.1% (inactive)
21,COc1ccc(NC(=O)C(c2ccccc2)N(C)C(=O)c2cnccn2)cc1 (stereo not given),-2.6% (inactive)
22,COc1ccc(-c2[nH]c(-c3cccc(OC)c3)nc2SCC(=O)NCc2ccco2)cc1,50.4% (active)
23,CCOC(=O)C1=C(C)NC2=C(C(=O)CCC2)C1c1cc(OC)ccc1OC (stereo not given),1.4% (inactive)
24,O=C(NCc1ccco1)c1cnc2n(c1=O)CCS2,8.6% (inactive)
25,COc1ccc(-c2nc(C#N)c(NCCCN3CCOCC3)o2)cc1,0.5% (inactive)

row,SMILES,cytotoxicity
1,Cc1nnc(SCCn2c(N3CCCC(C)C3)nc3c2c(=O)n(C)c(=O)n3C)s1 (stereo not given),6.4% (inactive)
2,O=C(C1CCN(S(=O)(=O)c2cccc3cccnc23)CC1)N1CCN(C2CCCCC2)CC1,8.4% (inactive)
3,Nc1c(C(=O)NCCN2CCOCC2)c2nc3ccccc3nc2n1CCc1ccccc1,18.1% (inactive)
4,CSCc1nnc(NC(=O)c2ccc(S(=O)(=O)N(CC(C)C)CC(C)C)cc2)o1,57.2% (active)
5,COc1ccc(NS(=O)(=O)c2cc(OC)ccc2NC(=O)c2cc(C)oc2C)cc1,48.5% (inactive)
6,CC1(C)CC(=O)C2=C(C1)OC(=O)C2(NC(=O)c1cccs1)C(F)(F)F (stereo not given),-9.1% (inactive)
7,COc1ccc(CN(C(=O)CSc2nnc(-c3ccc(F)cc3)o2)c2ccc(F)cc2)cc1,-9.8% (inactive)
8,Cc1ccc(Nc2cc(C)nn2-c2nc(C)cc(=O)[nH]2)cc1,101% (active)
9,CCSc1nnc(NC(=O)c2cccs2)s1,22.4% (inactive)
10,COc1ccc(N2CCN(C(=O)c3cc4c(-c5cccc(OC)c5)nn(C)c4s3)CC2)cc1,15.7% (inactive)
11,Cc1cc(C)n(-c2nnc(C)n2/N=C/c2ccccc2OCc2ccccc2Cl)n1,43.9% (inactive)
12,CCOC(=O)c1ccc(N2C(=O)CC(Sc3nnc(C)s3)C2=O)cc1 (stereo not given),-5.1% (inactive)
13,CC(C)OC(=O)CSc1nc(N)c(C#N)c(-c2cccs2)c1C#N,5% (inactive)
14,Cc1nc(Nc2ccc(F)cc2)[nH]c(=O)c1CCC(C)C,66.2% (active)
15,COc1cc(Br)cc(/C=N/c2ncn[nH]2)c1O,85.2% (active)
16,CC(C)(C#N)Nn1cnnc1,-13.8% (inactive)
17,CCOc1ccc(C2CC(c3ccc(OC)cc3)n3ncnc3N2)cc1 (stereo not given),-6.4% (inactive)
18,CCC(C)C(=O)Nc1c2c(nc3c1CCC3)CCCC2 (stereo not given),-5.8% (inactive)
19,O=C(Nc1ccc(S(=O)(=O)N2CCCCC2)cc1)c1ccncc1,-7.1% (inactive)
20,COc1ccccc1OCCNC(=O)c1cccs1,-0.7% (inactive)
21,Cc1cc2c(c(=O)n1CCN(C)C)C(c1ccc(Br)cc1)C(C#N)=C(N)O2 (stereo not given),54.2% (active)
22,COc1ccc(OC)c(NS(=O)(=O)c2ccc(N3CCCC3=O)cc2)c1,79.5% (active)
23,CCOc1cc(C(=O)N2CCc3cc(OC)c(OC)cc3C2)ccc1OC(F)F,89.4% (active)
24,Cc1c(NC(=O)NC(=O)c2ccc(F)cc2)c(=O)n(-c2ccccc2)n1C,-11.2% (inactive)
25,O=C(Nc1ccccc1C(=O)N1CCN(Cc2ccccc2)CC1)c1ccccn1,8.7% (inactive)

row,SMILES,cytotoxicity
1,COc1cc(C2NC(=O)c3ccccc3O2)cc(OC)c1OC (stereo not given),-13.8% (inactive)
2,COC(=O)c1cc(N2C(=O)C3C(C2=O)C2(C)C=CC3(C)O2)ccc1Cl (stereo not given),8% (inactive)
3,CCCS(=O)(=O)N1CCCC(C(=O)NCc2ccc3c(c2)OCO3)C1 (stereo not given),-6.2% (inactive)
4,C/C(=C\C(=O)c1ccc(C)cc1)Nc1cccc(O)c1,-15.4% (inactive)
5,CN(CCc1ccccn1)C(=O)CCNC(=O)Cn1cnc2ccccc2c1=O,-9.4% (inactive)
6,Cc1cccc(N(CC(=O)NCc2ccccc2)C(=O)Cn2nnc(-c3ccc(C)o3)n2)c1,-14.9% (inactive)
7,COc1ccc(-c2nnc3n2-c2ccccc2SC3)cc1OC,0% (inactive)
8,CCOC(=O)c1ccc(N=c2sc(C(=O)OC)cc(=O)n2C2CC2)cc1,14.1% (inactive)
9,CC1=C(C(=O)OC(C)C)C(c2ccccn2)n2ncnc2N1 (stereo not given),5.9% (inactive)
10,COc1cc(Nc2cc(C)nc3nc(C)nn23)cc(OC)c1OC,-6% (inactive)
11,O=C(Nc1ccccc1C(=O)N1CCCCCC1)c1cccc(S(=O)(=O)N2CCOCC2)c1,6.4% (inactive)
12,CCc1noc(C)c1C(=O)Nc1sc(C(=O)N(C)C)c(C)c1C(=O)OC,2.3% (inactive)
13,N#Cc1nc(-c2cccs2)oc1NCc1ccccc1,3.2% (inactive)
14,COc1ccc(S(=O)(=O)n2ccnc2)c2cccnc12,-6.2% (inactive)
15,CCOc1ccccc1N(CC(=O)NC1CCCC1)C(=O)CCCC(=O)Nc1ccccn1,-29.3% (inactive)
16,CN(C)S(=O)(=O)c1ccc(-c2ccccc2)cc1,-6.1% (inactive)
17,Cc1ccc(NC(=O)c2ccco2)c(NC(=O)c2cccs2)c1,-4.8% (inactive)
18,O=C(CSc1nnc(-c2ccc(O)cc2)n1Cc1ccco1)c1cccs1,2.5% (inactive)
19,O=C(CC(NS(=O)(=O)c1ccc(Cl)cc1)c1ccco1)NCc1cccnc1 (stereo not given),-10.2% (inactive)
20,CCOC(=O)/C=C(\C)Sc1cc(=O)oc2ccccc12,77.6% (active)
21,Cn1nc(-c2ccc(Cl)cc2)c2cc(C(=O)NCCCN3CCCC3)sc21,54.3% (active)
22,CCCCn1c(SCc2c(C)noc2C)nc2cc(S(N)(=O)=O)ccc21,39.5% (inactive)
23,COc1ccc(-c2nc3ccccc3s2)cc1O,-3.4% (inactive)
24,O=C(Nc1cccnc1)C1CCCN(S(=O)(=O)c2cccc3nsnc23)C1 (stereo not given),-2.5% (inactive)
25,Cc1nnc2sc(-c3cc4ccccc4o3)nn12,8.5% (inactive)
